BAZ2B block: inhibitors of human BAZ2B bromodomain | hit rate 4.4% among 360,000 | Potency, µM (highest dose often 114 µM), for the others: top-dose activity change, negative = inhibition, usual class: inhibitors | Q9UIF8 | AlphaScreen BAZ2B-H3K14Ac peptide displacement | AID 504333; note: % is set by controls: 0 for no effect and ±100 for the full control effect; nearly all actives have a fitted effect of over 60% in size
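Multi-concentration screen (max 110 uM) measuring displacement of acetylated histone H3 peptide from BAZ2B by AlphaScreen, using 50 nM protein, 50 nM peptide and 10 ug/mL streptavidin donor plus Ni-chelate acceptor beads.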
HP1b binding inh: inhibitors of HP1-beta chromodomain binding to methylated histone tails. P83916. AlphaScreen HP1-beta / biotin-H3K9me3 peptide binding. Potency, µM (titrated, usually from 114 µM), for the others: at the highest dose activity change, negative = inhibition, actives largely listed as inhibitors. hit rate 0.56% among 390,000. AID 540317; note: nearly all actives have a fitted effect of over 70% in size
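HP1-beta protein (50 nM final) preincubated 30 min at room temperature with biotinylated H3(1-18)K9me3 peptide (50 nM) in PBS pH 7.4, 0.01% Tween-20, then compound added for 30 min. AlphaScreen streptavidin donor/nickel chelate acceptor beads (10 ug/mL final), 30 min dark, luminescence read.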
PLK1 PBD block: blocks phosphopeptide binding to human PLK1 polo-box domain. P53350. Plk1 PBD binding of FITC phosphopeptide, fluorescence polarization. Potency, µM, without a hit: max response, negative = inhibition, most hits filed as inhibitors. hit rate 2.8% among 360,000; note: series mostly up to about 57 µM; % is set by controls: 0 for no effect and ±100 for the full control effect; nearly all actives have a fitted effect of over 65% in size
G9a inh: blocks human histone lysine methyltransferase G9a. Q96KQ7. G9a H3K9 monomethylation, AlphaScreen, 2 h. Potency, µM (titrated, usually from 102 µM), for the others: at the top dose activity, negative = inhibition, most hits filed as inhibitors. hit rate 8.8% among 350,000; note: % is set by controls: 0 for no effect and ±100 for the full control effect; nearly all actives have a fitted effect of over 75% in size
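Enzyme 20 nM + cpd, 15 min RT; add b-H3K9 pep 500 nM / SAM 20 uM; 2 h RT; anti-H3K9me1 Ab 0.5 ug/mL + SA donor / anti-rabbit acceptor beads 20 ug/mL each, 10 min; AlphaScreen read.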
JMJD2A Tudor: JMJD2A Tudor domain (human) inhibition. O75164. AlphaScreen JMJD2A-Tudor / H3K4me3 peptide binding. Potency, µM (top dose mostly 114 µM), for inactives: top-dose activity change, negative = inhibition, most hits filed as inhibitors. hit rate 4.4% among 390,000. AID 504339; note: % is set by controls: 0 for no effect and ±100 for the full control effect; nearly all actives have a fitted effect of over 50% in size
Target sequence (O75164 whole entry, looked up, the tested form may be a part): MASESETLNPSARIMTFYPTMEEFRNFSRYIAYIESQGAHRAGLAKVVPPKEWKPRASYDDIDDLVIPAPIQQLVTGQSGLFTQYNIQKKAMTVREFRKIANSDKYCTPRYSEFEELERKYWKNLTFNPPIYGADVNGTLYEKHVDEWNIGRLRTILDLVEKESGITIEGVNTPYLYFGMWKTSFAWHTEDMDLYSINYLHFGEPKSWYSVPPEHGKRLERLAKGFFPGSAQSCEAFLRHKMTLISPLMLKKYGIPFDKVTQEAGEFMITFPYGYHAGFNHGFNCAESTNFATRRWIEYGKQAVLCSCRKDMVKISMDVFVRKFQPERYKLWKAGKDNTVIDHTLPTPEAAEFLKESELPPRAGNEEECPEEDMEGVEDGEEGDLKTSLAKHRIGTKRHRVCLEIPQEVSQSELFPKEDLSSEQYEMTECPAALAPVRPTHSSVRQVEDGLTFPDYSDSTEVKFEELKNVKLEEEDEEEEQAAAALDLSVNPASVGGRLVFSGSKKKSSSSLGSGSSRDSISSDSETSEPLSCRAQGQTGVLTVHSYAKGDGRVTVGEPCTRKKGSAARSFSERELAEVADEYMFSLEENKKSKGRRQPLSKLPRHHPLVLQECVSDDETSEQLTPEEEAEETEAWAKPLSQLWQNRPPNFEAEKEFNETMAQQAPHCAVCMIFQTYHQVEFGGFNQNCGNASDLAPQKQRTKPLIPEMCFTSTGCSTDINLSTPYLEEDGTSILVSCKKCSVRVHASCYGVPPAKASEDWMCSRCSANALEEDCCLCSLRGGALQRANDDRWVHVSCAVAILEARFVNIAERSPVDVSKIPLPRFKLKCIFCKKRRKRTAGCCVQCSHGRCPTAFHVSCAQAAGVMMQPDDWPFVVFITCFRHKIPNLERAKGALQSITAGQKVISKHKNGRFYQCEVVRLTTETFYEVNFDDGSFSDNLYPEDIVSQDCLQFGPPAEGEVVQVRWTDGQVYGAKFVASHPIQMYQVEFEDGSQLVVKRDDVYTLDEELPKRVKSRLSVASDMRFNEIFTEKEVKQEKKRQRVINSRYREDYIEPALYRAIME
VDR inh: inhibitors of human vitamin D receptor; P11473; VDR-SRC2-3 peptide fluorescence polarization, 2 h; Potency, µM, inactives show max response, negative = inhibition, hits mostly inhibitors; hit rate 0.93% among 400,000; AID 504847; note: % is set by controls: 0 for no effect and ±100 for the full control effect
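Two reagent solutions held at 4 deg C in the dark were dispensed, compounds pinned at 23 nl, and the mixture incubated 2 h at room temperature. Read-out: fluorescence polarization of VDR–SRC2-3 peptide binding.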
An asterisk follows results filed as active; u = inconclusive; x = not tested or not shown; [ ] = dose if it differs, or a comment. The list is not random: actives were taken first. Their share in the collection is about 11%. Calls come from the whole dose curve; as a rule, active = well fitted curve in the direction sought with a large enough effect; inconclusive = small, poorly fitted or top-dose-only effect, or another doubt; inactive = no such curve, though single readings can be large; an effect the other way counts as inactive or inconclusive. Potency is the fitted concentration of half-maximal effect.

SMILES	BAZ2B block	HP1b binding inh	PLK1 PBD block	G9a inh	JMJD2A Tudor	VDR inh
O=C(CN1CCN(C2CCCCC2)CC1)NCCC1=CCCCC1	50.1µM*	u	-1.3%	x	12.6µM*	6.4%
O=C(CCCN1C(=O)/C(=C/c2ccccc2OC(F)F)SC1=S)Nc1cccnc1	x	-22.9%	9.1%	x	17.8µM*	7.4%
CN(CC(=O)NCc1ccccn1)S(=O)(=O)c1ccc(F)cc1	5.0%	47.6%	-23.4%	26.4%	1.1%	-13.1%
O=C(c1ccc(=O)[nH]n1)N1CCN(S(=O)(=O)c2cccc(F)c2)CC1	11.6%	22.2%	-8.4%	-30.1%	-6.9%	1.0%
COc1cc2[nH]c(=S)nc(NCCCOC(C)C)c2cc1OC	50.1µM*	23.5%	-10.5%	44.7µM*	u	-4.9%
CC(C)(C)OC(=O)N1Cc2ccccc2C[C@H]1C(=O)O	u	2.0%	-27.4%	56.2µM*	-4.1%[11.4 µM]	-2.1%
O=C(Nc1nnc(S(=O)(=O)N2CCCCC2)s1)c1ccccc1Br	-6.7%	49.6%	-8.4%	-7.7%	-13.2%	-13.3%
CCOc1cc(C2NC(=O)CCC2[N+](=O)[O-])cc(Br)c1OC (stereo not given)	-2.6%	8.3%	26.7µM*	21.0%	-17.4%	u
O=C1/C(=C/N(C(=O)c2ccco2)c2ccc(Br)cc2)Sc2ccccc21	u	u	u	44.7µM*	56.2µM*	u
Cc1cc(Cl)ccc1C(=O)C1CCCN(C(=O)c2ccoc2)C1 (stereo not given)	u	39.7%	-0.4%	-18.3%	-24.8%	-2.1%
Cc1ccc(S(=O)(=O)N2CCN(C(=O)c3ccc(N4CCCCC4)c([N+](=O)[O-])c3)CC2)cc1	u	-19.6%	-4.7%	31.6µM*	u	6.2%
O=C(O)/C=C/c1cn(-c2ccccc2)nc1-c1ccc(-c2ccc([N+](=O)[O-])cc2)o1	50.1µM*	u	u	50.1µM*	44.7µM*	-14.1%
Cc1ccc2c(c1)c1nnc(SCC(=O)Nc3cccc(Cl)c3C)nc1n2CC(=O)O	50.1µM*	-16.8%	-7.8%	u	u	1.5%
Cc1ccc2c(c1)cc(CN(Cc1cccs1)C(=O)c1ccco1)c1nnnn12	1.5%	u	8.44µM*	10.2%[59 µM]	28.2µM*	u
O=C1C2C(c3ccccc3)C=CC(c3ccccc3)C2C(=O)N1CCO (stereo not given)	-13.9%	7.7%	1.6%	-1.2%	-9.9%	4.0%
COc1ccc(C(CCN2CCOCC2)c2c(O)cc(OC)cc2OC)cc1 (stereo not given)	-1.1%	4.5%	-2.6%	23.0%[12.7 µM]	-28.3%	-18.9%
S=C(NCc1ccccc1)Nc1ccc(Cl)cc1	-0.3%	43.7%	4.5%	-5.3%	5.6%	7.3%
CCSc1nnc(NC(=O)CSc2nnc(C)c(=O)n2N)s1	1.4%	61.9%	-10.0%	37.1%	-2.2%	-10.0%
COc1ccc(-c2csc(NS(=O)(=O)c3ccc([N+](=O)[O-])cc3)n2)cc1	35.5µM*	-20.6%	u	u	u	-24.4%
O=C1N[C@@H](Cc2ccccc2)C(=O)N2[C@@H]1C[C@@]1(Br)c3ccccc3N(S(=O)(=O)c3ccccc3)[C@@H]21	x	14.2%	-0.5%	x	-22.9%	-21.6%
Cc1ccc(OCC(=O)Nc2nnc(S(=O)(=O)N3CCC(C)CC3)s2)cc1	u	14.3%[57 µM]	-28.4%	50.1µM*	u	10.1%
COc1ccccc1CNC(=O)C1CCC(=O)N(CCCc2ccccc2)C1 (stereo not given)	-4.0%[57.1 µM]	23.8%	3.4%	16.1%	18.8%	-6.3%
COc1cc(/C=C2/C(=O)NN(c3ccc(Cl)c(Cl)c3)C2=O)cc([N+](=O)[O-])c1O	39.8µM*	u	11.9µM*	17.8µM*	15.8µM*	56.2µM*
Cc1ccc(Sc2ccc(C(=O)N(C)C)cc2[N+](=O)[O-])cc1	-37.3%	3.9%	-4.9%	u	-35.7%	-0.7%
CC(=O)C1=C(O)C(=O)N(Cc2cccnc2)C1c1ccc(C(C)C)cc1 (stereo not given)	-31.6%	44.3%	-14.7%	56.2µM*	-10.8%	0.3%
SMILES	BAZ2B block	HP1b binding inh	PLK1 PBD block	G9a inh	JMJD2A Tudor	VDR inh
CC1CCCCN1Cc1nc2ccccc2c(=O)[nH]1 (stereo not given)	-33.1%	15.2%	2.8%	5.2%[12.7 µM]	79.4µM*	31.1%
OCCN1CCN(c2nc(-c3ccccc3)c3cc(Br)ccc3n2)CC1	-16.3%	20.6%	-3.0%	-47.8%	-23.1%	-5.5%
Cc1nc(C)c(/C(O)=C/c2nc3ccccc3oc2=O)s1	-62.9%	30.1%	0.0%	u	-27.1%	-2.7%
COc1ccc(S(=O)(=O)N2CCCCCC2)cc1NC(=O)CCNC(=O)c1ccccc1Cl	x	x	7.5%	x	x	x
COc1ccccc1N1CCN(c2ccc([N+](=O)[O-])cc2Cl)CC1	u	u	-15.5%	3.16µM*	u	7.2%
CCc1nc(NCc2ccccn2)c2oc3ccccc3c2n1	u	34.7%	-2.8%	25.1µM*	-22.9%	2.9%
COC(=O)CC1C(C)(C)C(=O)C2CC3=C4CC(=O)OC(c5ccoc5)[C@]4(C)CCC3[C@@]1(C)C2=O (stereo not given in full)	x	x	x	-35.6%[2.33 µM]	x	u
COc1ccc2ccc3c(c2c1)N=C[C@]1(O3)N(C)c2ccccc2C1(C)C	50.1µM*	u	2.99µM*	28.8%[0.501 µM]	-28.2%[11.4 µM]	-12.3%
O=C(Nc1cccc(S(=O)(=O)N2CCCC2)c1)c1cc(=O)[nH]c2ccccc12	-1.5%	40.4%	1.0%	-10.7%[2.33 µM]	-21.6%	-23.2%
CN1C(=O)CC2(C=CC(=O)C=C2OC(=O)c2ccccc2)c2ccccc21 (stereo not given)	x	37.3%	x	x	-18.6%	-20.1%
Cc1cccc(-n2c(O)c(C=Nc3cccc(O)c3)c3ccccc3c2=O)n1	-27.2%	-18.8%	15µM*	-6.3%	-13.2%[11.4 µM]	u
CCOc1ccc(-c2cnc(NCc3cccc4ccccc34)n2CCOC)cc1	39.8µM*	u	-14.4%	x	14.1µM*	-20.0%
COc1ccc(NC(=S)N(Cc2ccc(N(C)C)cc2)Cc2ccco2)cc1	31.6µM*	u	-6.8%	u	50.1µM*	11.5%
O=C(CCl)Nc1cc2[nH]c(=O)[nH]c2cc1Br	-20.6%	26.8%	-18.4%	50.1µM*	-6.9%	-17.1%
COc1ccc(-c2nnc(C3CCN(S(=O)(=O)c4ccc(C)c(C)c4)CC3)o2)cc1	-9.5%	33.6%	x	-11.5%[59 µM]	-14.2%	-14.5%
CCN(CC)c1ccc(/C=C/c2ccc3ccc(OC)cc3[n+]2CC)cc1	39.8µM*	u	-6.1%	25.1µM*	12.6µM*	10.5%
c1ccc(CNc2nc(-c3ccoc3)nc3ccccc23)cc1	x	x	x	-1.4%[0.501 µM]	x	31.6µM*
Cc1[nH][nH]c(=O)c1C(c1ccc(-c2ccc(C(=O)O)cc2)o1)c1c(C)[nH][nH]c1=O	56.2µM*	u	23.8µM*	3.55µM*	-32.0%	u
CCN(CC)S(=O)(=O)c1cc(NC(=O)c2cc([N+](=O)[O-])ccc2N2CCOCC2)ccc1C	-34.7%	-1.2%	-7.7%	u	-34.7%	8.7%
CCOC(=O)[C@]12CCC=C1N(Cc1ccc(Cl)cc1Cl)C(=O)[C@H](CC(=O)NCc1ccc(C)o1)C2	x	x	-25.1%	x	x	x
COc1ccc(C(=O)n2nnc3ccccc32)cc1Br	u	39.5%	1.5µM*	u	-6.0%	-7.0%

Screens: PubChem BioAssay, National Center for Advancing Translational Sciences (NCATS)
